# Measured values: the supplement of paper PMC12282887
# ± gives the standard deviation of the averaged measurements.
# What was measured:
# Test in all cases: promoter activity interaction Z-score (Lux/OD deviation from empty-vector control); higher = stronger promoter induction by the compound
# [1] = tested on: E. coli BW25113 acrABp lux reporter
# How it was run: (§1)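 E. coli BW25113, as wild type or one of three single-gene deletion strains, carried low-copy luxCDABE promoter reporters and grew in 40 µl LB Lennox in 384-well plates at 37°C, with OD600 and luminescence read every 30 min for 12 h. Each compound was run at four 1:2 dilutions in biological duplicates, integration spanned 0–8 h for wild type and 1–9 h for deletion strains, and wells under 10% of the median growth value were dropped. The score is the Z-transformed residual of growth-normalised luminescence fitted against a control.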
# [2] = tested on: E. coli BW25113 micFp lux reporter
# How it was run: as §1
# [3] = tested on: E. coli BW25113 ompFp lux reporter
# How it was run: as §1
# [4] = tested on: E. coli BW25113 robp lux reporter
# How it was run: as §1
# [5] = tested on: E. coli BW25113 soxSp lux reporter
# How it was run: as §1
# [6] = tested on: E. coli BW25113 tolCp lux reporter
# How it was run: as §1
# [7] = 0.25 µg/ml, genetic background: wild type
# [8] = 0.25 µg/ml, genetic background: ΔmarA
# [9] = 0.25 µg/ml, genetic background: Δrob
# [10] = 0.25 µg/ml, genetic background: ΔsoxS
# [11] = 0.5 µg/ml, genetic background: wild type
# [12] = 0.5 µg/ml, genetic background: ΔmarA
# [13] = 0.5 µg/ml, genetic background: Δrob
# [14] = 0.5 µg/ml, genetic background: ΔsoxS
# [15] = 1 µg/ml, genetic background: wild type
# [16] = 1 µg/ml, genetic background: ΔmarA
# [17] = 1 µg/ml, genetic background: Δrob
# [18] = 1 µg/ml, genetic background: ΔsoxS
# [19] = 2 µg/ml, genetic background: wild type
# [20] = 2 µg/ml, genetic background: ΔmarA
# [21] = 2 µg/ml, genetic background: Δrob
# [22] = 2 µg/ml, genetic background: ΔsoxS
smiles,measurement,setting,value
C/C(=C\C(=O)OCCCCCCCCC(=O)O)C[C@@H]1OC[C@H](C[C@@H]2O[C@H]2[C@@H](C)[C@H](C)O)[C@@H](O)[C@H]1O [Pseudomonic acid],promoter activity interaction Z-score,[1]; [7],-0.112 ± 0.0017
same,promoter activity interaction Z-score,[1]; [8],0.206 ± 0.33
same,promoter activity interaction Z-score,[1]; [9],0.0305 ± 0.27
same,promoter activity interaction Z-score,[1]; [10],-0.332 ± 0.5
same,promoter activity interaction Z-score,[1]; [11],-0.272 ± 0.0069
same,promoter activity interaction Z-score,[1]; [12],0.456 ± 0.14
same,promoter activity interaction Z-score,[1]; [13],-0.0699 ± 0.0047
same,promoter activity interaction Z-score,[1]; [14],-0.0985 ± 0.042
same,promoter activity interaction Z-score,[1]; [15],-0.204 ± 0.26
same,promoter activity interaction Z-score,[1]; [16],0.378 ± 0.38
same,promoter activity interaction Z-score,[1]; [17],-0.109 ± 0.35
same,promoter activity interaction Z-score,[1]; [18],0.483 ± 0.38
same,promoter activity interaction Z-score,[1]; [19],-0.0697 ± 0.066
same,promoter activity interaction Z-score,[1]; [20],-0.0876 ± 0.43
same,promoter activity interaction Z-score,[1]; [21],0.431 ± 0.61
same,promoter activity interaction Z-score,[1]; [22],-0.262 ± 0.13
same,promoter activity interaction Z-score,[2]; [7],-0.00251 ± 0.014
same,promoter activity interaction Z-score,[2]; [8],-0.0765 ± 0.049
same,promoter activity interaction Z-score,[2]; [9],0.0594 ± 0.055
same,promoter activity interaction Z-score,[2]; [10],-0.253 ± 0.16
same,promoter activity interaction Z-score,[2]; [11],-0.108 ± 0.12
same,promoter activity interaction Z-score,[2]; [12],0.0535 ± 0.005
same,promoter activity interaction Z-score,[2]; [13],-0.0538 ± 0.014
same,promoter activity interaction Z-score,[2]; [14],0.11 ± 0.00091
same,promoter activity interaction Z-score,[2]; [15],-0.064 ± 0.06
same,promoter activity interaction Z-score,[2]; [16],-0.0233 ± 0.076
same,promoter activity interaction Z-score,[2]; [17],-0.144 ± 0.018
same,promoter activity interaction Z-score,[2]; [18],0.271 ± 0.095
same,promoter activity interaction Z-score,[2]; [19],-0.0515 ± 0.13
same,promoter activity interaction Z-score,[2]; [20],-0.351 ± 0.054
same,promoter activity interaction Z-score,[2]; [21],-0.275 ± 0.0059
same,promoter activity interaction Z-score,[2]; [22],-0.431 ± 0.085
same,promoter activity interaction Z-score,[3]; [7],0.431 ± 0.041
same,promoter activity interaction Z-score,[3]; [8],0.122 ± 0.59
same,promoter activity interaction Z-score,[3]; [9],0.647 ± 0.08
same,promoter activity interaction Z-score,[3]; [10],0.0332 ± 0.47
same,promoter activity interaction Z-score,[3]; [11],0.435 ± 0.061
same,promoter activity interaction Z-score,[3]; [12],0.376 ± 0.74
same,promoter activity interaction Z-score,[3]; [13],0.561 ± 0.78
same,promoter activity interaction Z-score,[3]; [14],0.388 ± 0.58
same,promoter activity interaction Z-score,[3]; [15],0.248 ± 0.034
same,promoter activity interaction Z-score,[3]; [16],0.569 ± 0.62
same,promoter activity interaction Z-score,[3]; [17],-0.0747 ± 0.3
same,promoter activity interaction Z-score,[3]; [18],0.938 ± 0.33
same,promoter activity interaction Z-score,[3]; [19],1.46 ± 0.058
same,promoter activity interaction Z-score,[3]; [20],1.34 ± 1.3
same,promoter activity interaction Z-score,[3]; [21],1.51 ± 0.36
same,promoter activity interaction Z-score,[3]; [22],1.34 ± 0.34
same,promoter activity interaction Z-score,[4]; [7],0.653 ± 0.041
same,promoter activity interaction Z-score,[4]; [8],0.421 ± 0.4
same,promoter activity interaction Z-score,[4]; [9],0.357 ± 0.37
same,promoter activity interaction Z-score,[4]; [10],0.316 ± 0.48
same,promoter activity interaction Z-score,[4]; [11],0.392 ± 0.59
same,promoter activity interaction Z-score,[4]; [12],0.85 ± 0.05
same,promoter activity interaction Z-score,[4]; [13],0.39 ± 0.34
same,promoter activity interaction Z-score,[4]; [14],0.257 ± 0.2
same,promoter activity interaction Z-score,[4]; [15],0.263 ± 0.2
same,promoter activity interaction Z-score,[4]; [16],0.154 ± 0.026
same,promoter activity interaction Z-score,[4]; [17],0.375 ± 0.08
same,promoter activity interaction Z-score,[4]; [18],0.843 ± 0.45
same,promoter activity interaction Z-score,[4]; [19],-0.842 ± 0.42
same,promoter activity interaction Z-score,[4]; [20],-1.15 ± 0.4
same,promoter activity interaction Z-score,[4]; [21],-1.28 ± 0.23
same,promoter activity interaction Z-score,[4]; [22],-1.41 ± 0.72
same,promoter activity interaction Z-score,[5]; [7],-0.0625 ± 0.032
same,promoter activity interaction Z-score,[5]; [8],-0.0981 ± 0.09
same,promoter activity interaction Z-score,[5]; [9],0.0456 ± 0.03
same,promoter activity interaction Z-score,[5]; [10],-0.226 ± 0.46
same,promoter activity interaction Z-score,[5]; [11],-0.257 ± 0.034
same,promoter activity interaction Z-score,[5]; [12],-0.0627 ± 0.0052
same,promoter activity interaction Z-score,[5]; [13],-0.182 ± 0.0097
same,promoter activity interaction Z-score,[5]; [14],-0.102 ± 0.24
same,promoter activity interaction Z-score,[5]; [15],-0.14 ± 0.14
same,promoter activity interaction Z-score,[5]; [16],-0.143 ± 0.15
same,promoter activity interaction Z-score,[5]; [17],-0.259 ± 0.033
same,promoter activity interaction Z-score,[5]; [18],0.137 ± 0.11
same,promoter activity interaction Z-score,[5]; [19],0.249 ± 0.064
same,promoter activity interaction Z-score,[5]; [20],0.277 ± 0.25
same,promoter activity interaction Z-score,[5]; [21],0.0902 ± 0.012
same,promoter activity interaction Z-score,[5]; [22],0.748 ± 0.0089
same,promoter activity interaction Z-score,[6]; [7],-0.891 ± 0.62
same,promoter activity interaction Z-score,[6]; [8],-0.0344 ± 0.2
same,promoter activity interaction Z-score,[6]; [9],-0.281 ± 0.4
same,promoter activity interaction Z-score,[6]; [10],-1.37 ± 0.18
same,promoter activity interaction Z-score,[6]; [11],-0.126 ± 0.82
same,promoter activity interaction Z-score,[6]; [12],0.395 ± 0.35
same,promoter activity interaction Z-score,[6]; [13],-0.919 ± 0.45
same,promoter activity interaction Z-score,[6]; [14],-0.306 ± 0.13
same,promoter activity interaction Z-score,[6]; [15],-0.0576 ± 0.9
same,promoter activity interaction Z-score,[6]; [16],0.349 ± 1.1
same,promoter activity interaction Z-score,[6]; [17],-0.441 ± 0.81
same,promoter activity interaction Z-score,[6]; [18],0.0561 ± 0.82
same,promoter activity interaction Z-score,[6]; [19],0.277 ± 0.14
same,promoter activity interaction Z-score,[6]; [20],-0.606 ± 0.55
same,promoter activity interaction Z-score,[6]; [21],0.432 ± 0.075
same,promoter activity interaction Z-score,[6]; [22],-1.08 ± 0.07
